Assay outcomes (PubChem)
Shown are actives, neighbours in structure and some others; about 3.2% of the full set was active somewhere.
VDR inh – Inhibitors of the vitamin D receptor (VDR): qHTS; Potency, µM, for inactives: max response, negative = inhibition, hits mostly inhibitors; 400,000 compounds, 0.93% hits; VDR-SRC2-3 peptide fluorescence polarization, 2 h; note: potency is the fitted concentration of half-maximal effect
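Reagent solutions, kept cold and dark, are dispensed first; compounds are then pinned in at 23 nl, plates briefly spun, and incubated 2 h at ambient temperature. Inhibition of VDR–SRC2-3 peptide binding is read by fluorescence polarization.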
USP2a inh – qHTS Assay for Inhibitors of Ubiquitin-specific Protease USP2a Using CHOP2 as the Reporter. USP2 core, Ub-CHOP2 coupled fluorogenic reporter, 485/531. AID 463254, 2010. Potency, µM (highest dose often 38.3 µM), for inactives: at the top dose activity change, negative = inhibition, actives largely listed as inhibitors. 330,000 compounds, 0.01% hits. Ubiquitin carboxyl-terminal hydrolase 2 (Homo sapiens), O75604;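 note: potency is the fitted concentration of half-maximal effect; plate controls were DMSO wells for no effect and full inhibition by NEM control for full effect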
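Deubiquitinase activity read as fluorescence (485/531 nm) after Ub-CHOP2 cleavage activates the enterokinase reporter on its substrate; USP2 core 10nM, Ub-CHOP2 and substrate 25nM each, 30min compound preincubation then 60min RT; data normalized to NEM, curves fitted.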
FBPA coupling cs – qHTS Assay for Inhibitors of Fructose-1,6-bisphosphate Aldolase from Giardia Lamblia: Coupling assay counterscreen. coupling enzyme system counterscreen, AmpLite Red fluorescence. activity change, negative = inhibition, % at 58.2 µM, hits read low. 290,000 compounds, 0.67% hits; in the data active = activity change below about -30%
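Coupling enzymes only (glyceraldehyde-3-phosphate) + compound, at 57.5 uM final, 10 min RT; add substrate/coupling/AmpLite Red mix, 20 min RT; fluorescence ex 525/em 598 nm. Actives flag coupling-system interference.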
PLK1 PBD inh – qHTS for Inhibitors of PLK1-PDB (polo-like kinase 1 - polo-box domain): Primary Screen; Serine/threonine-protein kinase PLK1 (Homo sapiens), P53350; Plk1 PBD binding of FITC phosphopeptide, fluorescence polarization; Potency, µM, without a hit: max response, negative = inhibition, actives largely listed as inhibitors; 360,000 compounds, 2.8% hits; note: potency is the fitted concentration of half-maximal effect; series mostly up to about 57 µM; nearly all actives have a fitted effect of over 65% in size
USP1-UAF1 inh – Inhibitors of USP1/UAF1: Primary Screen. Ubiquitin carboxyl-terminal hydrolase 1 (Homo sapiens), O94782. recombinant USP1/UAF1, Ub-Rhodamine cleavage fluorescence. Potency, µM (series often up to 57.1 µM), for inactives: at the highest dose activity change, negative = inhibition, most hits filed as inhibitors. 390,000 compounds, 0.23% hits. AID 743255, 2014; note: potency is the fitted concentration of half-maximal effect; nearly all actives have a fitted effect of over 60% in size
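In this screen, compounds sit with the deubiquitinase complex (1nM) for 15 min at room temperature before Ub-Rho is added at 150nM final. Fluorescence rise is then followed for 6 reads every 60 seconds.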
GALK inh – qHTS Assay for Inhibitors of Human Galactokinase (GALK); 270,000 compounds, 0.007% hits; Purified GALK, Kinase-Glo residual ATP luminescence; P51570; Potency, µM (titrated, usually from 57.5 µM), inactives show at the top dose activity change, negative = inhibition, hits mostly inhibitors; AID 1868, 2009; note: potency is the fitted concentration of half-maximal effect
Target sequence (P51570 whole entry, looked up): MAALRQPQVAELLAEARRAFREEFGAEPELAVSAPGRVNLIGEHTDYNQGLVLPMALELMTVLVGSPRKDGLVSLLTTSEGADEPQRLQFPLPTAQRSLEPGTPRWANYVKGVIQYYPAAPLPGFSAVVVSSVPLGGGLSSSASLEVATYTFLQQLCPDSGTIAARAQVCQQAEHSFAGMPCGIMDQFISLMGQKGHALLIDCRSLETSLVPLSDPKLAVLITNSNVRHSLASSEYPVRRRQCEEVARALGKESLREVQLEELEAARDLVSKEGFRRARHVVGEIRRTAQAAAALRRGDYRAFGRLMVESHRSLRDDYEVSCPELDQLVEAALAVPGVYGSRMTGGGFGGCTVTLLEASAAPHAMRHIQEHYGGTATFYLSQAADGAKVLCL
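The enzyme phosphorylates galactose (100 uM) using ATP (35 uM); inhibition is detected as higher residual ATP, quantified by bioluminescence after 1 h reaction at room temperature, pH 8.0.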
Active calls of the source: *; ? = inconclusive; nt = no result shown. Unless noted, calls come from the whole dose curve; as a rule, active = well fitted curve in the direction sought with a large enough effect; inconclusive = small, poorly fitted or top-dose-only effect, or another doubt; inactive = no such curve, though single readings can be large; an effect the other way counts as inactive or inconclusive. Unless noted, % is set by controls: 0 for no effect and ±100 for the full control effect.

SMILES | VDR inh | USP2a inh | FBPA coupling cs | PLK1 PBD inh | USP1-UAF1 inh | GALK inh
NC(=O)c1ccc(N=Cc2ccc([N+](=O)[O-])s2)cc1 | -29.3% | 2.8% | -30.6* | ? | 10µM* | -9.0%
Cc1cc(C)cc(NC(=O)N2CCc3ccccc3C2)c1 | 13.1% | -0.5% | -4.4 | 0.9% | -25.1% | 2.3%
CCC1CCc2c(sc(NC(=O)c3cnccn3)c2C(N)=O)C1 (stereo unspecified) | ? | 0.2% | 1.6 | 2.99µM* | -4.7% | 1.0%
S=C(Nc1cccc(Br)c1)c1ccccc1 | -16.8% | 1.0% | 0.1 | 13.4µM* | -24.0% | 1.2%
COCCC(=O)N1CCC(Oc2ccc(C(=O)N3CCCC(OC)C3)cc2)CC1 (stereo unspecified) | -11.9% | 3.9% | nt | 26.7µM* | 0.1% | -5.7%
CCN1CCN(CC(=O)Nc2ccc(Cl)c(S(=O)(=O)N(C)C)c2)CC1 | -15.9% | -12.0% | -4.4 | 6.5% | -23.5% | -2.1%
CN(C)CCCN(C(=O)CCOc1ccccc1)c1nc2c(F)cccc2s1 | ? | -2.4% | 3.7 | ? | -10.5% | -1.2%
Cc1ccc(C)c(NC(=O)CCc2ccc(S(=O)(=O)NC3CCCCC3)cc2)c1 | -8.4% | -0.3% | 0.1 | 6.7µM* | -13.1% | 0.2%
O=C(O)CN1C(=O)/C(=C\c2cccc(OCc3ccc(Cl)cc3)c2)SC1=S | 50.1µM* | 1.2% | 11.3 | 21.2µM* | ? | -12.0%
COC(=O)C1=C(C(=O)c2ccccc2)C(c2ccccc2)n2nnnc2N1 (stereo unspecified) | -0.8% | -1.4% | 4.9 | -17.5% | -15.1% | -1.9%
Cc1c(C(=O)Nc2ccc(C(C)C)cc2)sc2nc[nH]c(=O)c12 | -13.7% | nt | nt | nt | -9.7% | nt
Cc1nc(SC2CC(=O)N(c3ccccc3)C2=O)n[nH]1 (stereo unspecified) | -0.5% | -0.2% | 0.4 | 29.9µM* | -0.9% | 1.9%
CN1CCc2c(sc3c2C(=O)NC(c2ccccc2)N3)C1 (stereo unspecified) | 70.8µM* | 12.3% | -21.5 | -15.7% | ? | nt
CCN1CCN(C(=O)Nc2cc(Cl)ccc2OC)CC1 | 0.1% | -2.2% | -1.0 | -1.9% | -5.3% | -0.8%
COc1ccc(CCNc2ncnc3c2cnn3-c2cc(Cl)ccc2C)cc1 | 10.2% | nt | nt | nt | ? | nt
O=C(O)COc1ccccc1/C=N/NC(=O)CSc1nc2ccccc2n1Cc1ccccc1Cl | 10.0% | -1.7% | 1.6 | 59.7µM* | -17.3% | -9.1%
CN(C)C=NC(=O)c1ccc([N+](=O)[O-])c(CS(=O)(=O)c2ccc(Cl)cc2)c1 | 6.0% | 3.4% | 0.5 | -3.5% | -9.6% | -2.5%
Fc1ccc(-n2cc(-c3ccccc3)c3c(NCCc4ccccc4)ncnc32)cc1 | -5.2% | nt | nt | nt | 8.2% | nt
N#C/C(=C\C=C\c1ccccc1)C(=O)NCc1cccnc1 | ? | 0.9% | -0.5 | 23.8µM* | -16.9% | -3.7%
C[C@H](NC(=O)C1CC(=O)N(c2ccc3c(c2)OCCO3)C1)C(=O)NC1CCCC1 (stereo partly specified) | 4.2% | 3.7% | nt | 4.5% | -27.1% | -4.5%
CCOc1cccc(CNc2ccc(O)cc2)c1OCc1ccc(Cl)cc1Cl | 50.1µM* | -1.3% | -50.1* | -6.3% | 31.6µM* | -0.1%
COc1ccccc1/C=C/C(=O)Nc1cccc(C(C)=O)c1 | -5.3% | -1.5% | -7.4 | -10.6% | -2.6% | -3.2%
O=C(O)Cc1sc(Nc2ccccc2)nc1-c1cccs1 | 79.4µM* | 9.2% | 6.9 | 21.2µM* | -6.1% | -2.8%
NC(=O)CSc1nnc2ccc(-c3ccc(F)cc3)nn12 | -21.1% | 0.9% | 0.2 | 15µM* | -7.0% | 0.3%
c1ccc2c(c1)Nc1nccnc1S2 | ? | 1.0% | -7.5 | 15µM* | -15.4% | 0.0%
SMILES | VDR inh | USP2a inh | FBPA coupling cs | PLK1 PBD inh | USP1-UAF1 inh | GALK inh
COc1ccc(CCN(Cc2ccccn2)C(=S)Nc2ccccc2Cl)cc1OC | 10.1% | -5.4% | 2.0 | -12.6% | ? | 7.5%
CCCCN(C(=O)Cc1coc2cc(C)c(C)cc12)c1c(N)n(Cc2ccccc2)c(=O)[nH]c1=O | -15.6% | 0.9% | nt | -7.5% | -19.0% | nt
O=C1NC(=S)N/C1=C\c1cccnc1 | -17.3% | 5.5% | 1.6 | -1.8% | -20.3% | 0.0%
CC(=O)NCCNC(=O)c1ccc(CSc2ccc(Cl)cc2)cc1 | 16.8% | 1.1% | -2.5 | -5.4% | -14.3% | 8.8%
CC(C)(C)OC(=O)NCCCC[C@@H](C(=O)N1CCN(C(=O)OC(C)(C)C)CC1)n1cc(C(CO)NC(=O)OC(C)(C)C)nn1 (stereo partly specified) | 5.2% | -0.1% | -5.4 | -6.7% | -17.4% | -2.5%
O=C(NCc1ccco1)c1cccc2c1C(=O)c1ccc(N3CCC(Cc4ccccc4)CC3)cc1S2(=O)=O | -8.2% | 3.2% | nt | ? | 28.2µM* | nt
O=C(c1ccco1)N1CCC[C@@]2(CCN(c3ccccn3)C2)C1 | -15.0% | nt | 1.4 | nt | nt | nt
COc1ccc(-c2nnn(CC(=O)N(CC(=O)NC3CCCC3)c3ccccc3)n2)cc1OC | 79.4µM* | 2.9% | -0.4 | 3.77µM* | 8.0% | 0.1%
O=C1Nc2ccccc2/C1=C/c1ccccc1F | ? | 2.0% | -4.7 | 29.9µM* | -23.2% | -1.1%
Cc1c(C)c2cc(Cl)c(OC(C)C(=O)NCCN3CCOCC3)cc2oc1=O (stereo unspecified) | ? | 3.8% | nt | 23.8µM* | -3.2% | -0.7%
Cc1cc(N2C(=O)C(O)=C(C(=O)c3cc4ccccc4o3)C2c2ccc(Cl)cc2)no1 (stereo unspecified) | -26.7% | 2.5% | nt | ? | ? | 1.6%
O=C(O)CSCc1cn2cc(Cl)ccc2n1 | 3.6% | 3.6% | 2.0 | 0.2% | -20.1% | 2.4%
CC(C)(C)C1(C)OC(=O)C(=Cc2ccc(OCC(=O)Nc3ccccc3)cc2)C(=O)O1 (stereo unspecified) | 10.6% | 5.1% | 0.6 | 2.38µM* | -15.3% | -0.7%
CC1=Nc2ccccc2/C1=C/c1sc(=S)n(-c2cccc(C(=O)O)c2)c1O | -2.7% | 12.2% | 1.4 | -24.0% | 28.2µM* | -1.5%
Cc1cc(N2CC(C)OC(C)C2)nc2ccccc12 (stereo unspecified) | ? | -2.2% | -1.0 | 26.7µM* | 1.1% | 13.2%
CSCC[C@H](NC(=O)N1CCn2c1nc1ccccc12)C(=O)N[C@H](Cc1ccccc1)C(=O)O | ? | -1.4% | 1.2 | -9.6% | 0.4% | nt
O=[N+]([O-])c1ccc(N2CCCCCC2)c([N+](=O)[O-])c1 | -18.6% | 1.8% | -0.7 | -12.1% | -7.6% | -0.3%
CCn1c(/C=C/c2c[nH]c3ccccc23)nc2ccccc2c1=O | -12.8% | 0.0% | 0.4 | 21.2µM* | -0.9% | -4.3%
C/C(=N\Nc1nnc(C)c(=O)[nH]1)C(=O)O | 12.1% | -0.3% | -51.3* | 0.5% | -10.4% | 2.5%
Cc1cc(C)c2c(=O)n(CC(=O)Nc3cccc(F)c3)sc2n1 | 14.1µM* | -0.3% | 1.7 | 1.89µM* | -7.8% | -0.6%
Nc1nnnn1/N=C/c1ccccc1 | 3.5% | 0.6% | 1.4 | -10.0% | -38.5% | -0.4%
CNCc1cn2cc(Cl)ccc2n1 | -19.9% | 4.8% | 0.7 | 26.7µM* | -5.2% | 0.1%
